PubChem BioAssay (Tox21)
“And” between values parts separate entries of the source, which are not always exact repeats. Equal entries are not always repeated. Where a structure was tested more than once in an assay, its records may differ in their call. The source made the active and inactive calls. A call without a number means that no potency is given here. Unless noted, the call rests on the fitted dose curve; in most records, active means well fitted curve in the direction sought with a large enough effect in the repeat runs; inconclusive means weak or mixed curves; inactive means no such curve, though single readings can be large; an effect the other way counts as inactive or inconclusive.

Columns and labels:
[1] = qHTS assay to identify small molecule antagonists of the glucocorticoid receptor (GR) signaling pathway - cell viability counter screen (AID 720693); further: nearly all actives have a fitted effect of over 55% in size; further: potency means the concentration at half of the fitted maximal effect
[2] = qHTS assay for identifying genotoxic compounds that show differential cytotoxicity against isogenic chicken DT40 cell lines with known DNA damage response pathways - wild type cell line (AID 743012); further: nearly all actives have a fitted effect of over 60% in size; further: potency means the concentration at half of the fitted maximal effect
Summary of the method: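 Viability of DNA repair-proficient chicken DT40 cells was assessed by CellTiter-Glo luminescence following 40 h compound exposure at 37 C/5% CO2.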

[3] = qHTS assay for identifying genotoxic compounds that show differential cytotoxicity against isogenic chicken DT40 cell lines with known DNA damage response pathways - Rev3 mutant cell line (AID 743014); further: nearly all actives have a fitted effect of over 55% in size; further: potency means the concentration at half of the fitted maximal effect
[4] = qHTS assay for identifying genotoxic compounds that show differential cytotoxicity against isogenic chicken DT40 cell lines with known DNA damage response pathways - Rad54/Ku70 mutant cell line (AID 743015); further: nearly all actives have a fitted effect of over 60% in size; further: potency means the concentration at half of the fitted maximal effect
[5] = qHTS assay to identify small molecule antagonists of the androgen receptor (AR) signaling pathway - cell viability counter screen (AID 743033; further: nearly all actives have a fitted effect of over 45% in size; further: potency means the concentration at half of the fitted maximal effect)
[6] = qHTS assay to identify small molecule antagonists of the androgen receptor (AR) signaling pathway using the MDA cell line - cell viability counter screen (AID 743041; further: nearly all actives have a fitted effect of over 45% in size; further: potency means the concentration at half of the fitted maximal effect)
Summary of the method: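 Cytotoxicity counter screen: MDA-kb2 AR-luc cells, compound + R1881, 16 h, 37C, 0% CO2; CellTiter-Fluor added at 15.5 h, fluorescence read after 30 min.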

[7] = qHTS assay to identify small molecule antagonists of the thyroid receptor (TR) signaling pathway (AID 743065); further: nearly all actives have a fitted effect of over 55% in size; further: potency means the concentration at half of the fitted maximal effect
Summary of the method: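 GH3.TRE-Luc rat pituitary cells (two TREs driving luciferase) were dosed with compound, then stimulated with 1 nM T3 (final) for 23.5 h at 37 C. ONE-Glo luminescence was the read-out, with CellTiter-Fluor fluorescence as the cytotoxicity counter-screen.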

[8] = test system: thyroid hormone receptor (rat, GH3 cells); assay: qHTS assay to identify small molecule agonists of the thyroid receptor (TR) signaling pathway (AID 743066; calls by dose curve; further: potency means the concentration at half of the fitted maximal effect)
[9] = molecular target: Estrogen receptor (Homo sapiens) (UniProt P03372); assay: qHTS assay to identify small molecule antagonists of the estrogen receptor alpha (ER-alpha) signaling pathway (AID 743069; active means well fitted curve in the direction sought with a large enough effect in the signal ratio in the repeat runs, not every such curve was filed as active; inconclusive means weak or mixed curves, or effect the other way; inactive means no such curve, though single readings can be large or run the other way; the % refers to the signal ratio; further: potency means the concentration at half of the fitted maximal effect)
Chain of Estrogen receptor (Homo sapiens) (P03372 whole entry, looked up): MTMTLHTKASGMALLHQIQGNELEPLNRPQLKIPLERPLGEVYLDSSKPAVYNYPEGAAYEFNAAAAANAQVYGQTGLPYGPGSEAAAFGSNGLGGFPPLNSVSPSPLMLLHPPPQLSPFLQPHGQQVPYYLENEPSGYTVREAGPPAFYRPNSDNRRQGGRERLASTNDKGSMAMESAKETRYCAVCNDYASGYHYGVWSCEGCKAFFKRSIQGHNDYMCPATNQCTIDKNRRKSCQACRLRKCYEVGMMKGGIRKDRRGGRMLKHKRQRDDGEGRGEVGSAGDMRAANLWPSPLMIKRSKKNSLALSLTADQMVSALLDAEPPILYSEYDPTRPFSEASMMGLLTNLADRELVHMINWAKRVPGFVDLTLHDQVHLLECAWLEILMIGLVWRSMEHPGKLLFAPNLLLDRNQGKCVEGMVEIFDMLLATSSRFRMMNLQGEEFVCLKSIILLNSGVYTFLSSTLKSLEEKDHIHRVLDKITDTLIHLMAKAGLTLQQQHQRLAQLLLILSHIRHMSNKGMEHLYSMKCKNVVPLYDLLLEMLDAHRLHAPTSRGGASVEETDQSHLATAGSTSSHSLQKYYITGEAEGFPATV
Summary of the method: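 Beta-lactamase FRET fluorescence is read after 2 hr at room temperature with LiveBLAzer B/G substrate. Before that, ER-alpha-bla HEK293 cells sit 4 hr after plating, then receive compound plus 17beta-estradiol and incubate 18 hr at 37C.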

[10] = qHTS assay to identify small molecule antagonists of the estrogen receptor alpha (ER-alpha) signaling pathway - cell viability counter screen (AID 743074; calls by dose curve;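 further: HEK293 cells carrying ER-alpha-UAS-bla reporter stimulated with 17beta-estradiol; nearly all actives have a fitted effect of over 45% in size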)
[11] = molecular target: Estrogen receptor (Homo sapiens) (UniProt P03372); assay: qHTS assay to identify small molecule agonists of the estrogen receptor alpha (ER-alpha) signaling pathway (AID 743075; calls by dose curve;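 further: HEK293 GripTite cells with ER-alpha and UAS-driven beta-lactamase reporter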; further: potency means the concentration at half of the fitted maximal effect)
[12] = molecular target: Estrogen receptor (Homo sapiens) (UniProt P03372); assay: qHTS assay to identify small molecule agonists of the estrogen receptor alpha (ER-alpha) signaling pathway using the BG1 cell line (AID 743079); further: nearly all actives have a fitted effect of over 20% in size; further: potency means the concentration at half of the fitted maximal effect
[13] = qHTS assay to identify small molecule antagonists of the estrogen receptor alpha (ER-alpha) signaling pathway using the BG1 cell line - cell viability counter screen (AID 743081);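 further: compound given together with 17beta-estradiol as the ER stimulus; nearly all actives have a fitted effect of over 45% in size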; further: potency means the concentration at half of the fitted maximal effect
[14] = molecular target: Aromatase (Homo sapiens) (UniProt P11511); assay: qHTS assay to identify aromatase inhibitors (AID 743083); further: nearly all actives have a fitted effect of over 55% in size; further: potency means the concentration at half of the fitted maximal effect
Chain of Aromatase (Homo sapiens) (P11511 whole entry, looked up): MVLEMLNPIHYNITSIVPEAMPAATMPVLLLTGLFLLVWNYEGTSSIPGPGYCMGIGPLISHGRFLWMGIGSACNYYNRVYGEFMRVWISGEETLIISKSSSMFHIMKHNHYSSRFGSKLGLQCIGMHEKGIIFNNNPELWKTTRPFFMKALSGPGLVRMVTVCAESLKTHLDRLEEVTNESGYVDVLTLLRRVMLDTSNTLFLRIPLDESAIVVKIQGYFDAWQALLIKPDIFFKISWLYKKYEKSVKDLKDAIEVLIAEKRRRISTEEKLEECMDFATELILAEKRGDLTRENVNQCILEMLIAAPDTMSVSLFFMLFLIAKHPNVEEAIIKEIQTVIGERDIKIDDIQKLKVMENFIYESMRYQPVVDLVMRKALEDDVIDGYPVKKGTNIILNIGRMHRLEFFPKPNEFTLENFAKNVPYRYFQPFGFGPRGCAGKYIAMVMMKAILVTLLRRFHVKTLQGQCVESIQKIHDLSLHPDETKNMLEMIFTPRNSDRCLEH

[15] = qHTS assay to identify small molecule antagonists of the thyroid receptor (TR) signaling pathway - cell viability counter screen (AID 743064); further: nearly all actives have a fitted effect of over 50% in size; further: potency means the concentration at half of the fitted maximal effect
Summary of the method: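 Same-well viability check: GH3.TRE-Luc cells stimulated with 1 nM T3 alongside test compound for 23.5 h, followed by CellTiter-Fluor fluorescence.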

[16] = qHTS assay to identify small molecule antagonists of the estrogen receptor alpha (ER-alpha) signaling pathway using the BG1 cell line (AID 743080; calls by dose curve;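 further: BG1 cells stimulated with 17beta-estradiol alongside compound; series mostly up to about 70 µM; nearly all actives have a fitted effect of over 25% in size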)
Summary of the method: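 Luciferase inhibition measured with ONE-Glo after 30 min at RT in BG1Luc4E2 cells given test compounds and 17beta-estradiol for 21.5 h at 37 C; CellTiter-Fluor viability read in the same wells beforehand.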

[17] = molecular target: Androgen receptor (Homo sapiens) (UniProt P10275); assay: qHTS assay to identify small molecule agonists of the androgen receptor (AR) signaling pathway (AID 743036; active means well fitted activation curve with a large enough effect in the signal ratio in the repeat runs, with a control signal flat, not every such curve was filed as active; inconclusive means weak or mixed curves, or effect the other way; inactive means no such curve, though single readings can be large or run the other way; the % refers to the signal ratio)
Chain of Androgen receptor (Homo sapiens) (P10275 whole entry, looked up): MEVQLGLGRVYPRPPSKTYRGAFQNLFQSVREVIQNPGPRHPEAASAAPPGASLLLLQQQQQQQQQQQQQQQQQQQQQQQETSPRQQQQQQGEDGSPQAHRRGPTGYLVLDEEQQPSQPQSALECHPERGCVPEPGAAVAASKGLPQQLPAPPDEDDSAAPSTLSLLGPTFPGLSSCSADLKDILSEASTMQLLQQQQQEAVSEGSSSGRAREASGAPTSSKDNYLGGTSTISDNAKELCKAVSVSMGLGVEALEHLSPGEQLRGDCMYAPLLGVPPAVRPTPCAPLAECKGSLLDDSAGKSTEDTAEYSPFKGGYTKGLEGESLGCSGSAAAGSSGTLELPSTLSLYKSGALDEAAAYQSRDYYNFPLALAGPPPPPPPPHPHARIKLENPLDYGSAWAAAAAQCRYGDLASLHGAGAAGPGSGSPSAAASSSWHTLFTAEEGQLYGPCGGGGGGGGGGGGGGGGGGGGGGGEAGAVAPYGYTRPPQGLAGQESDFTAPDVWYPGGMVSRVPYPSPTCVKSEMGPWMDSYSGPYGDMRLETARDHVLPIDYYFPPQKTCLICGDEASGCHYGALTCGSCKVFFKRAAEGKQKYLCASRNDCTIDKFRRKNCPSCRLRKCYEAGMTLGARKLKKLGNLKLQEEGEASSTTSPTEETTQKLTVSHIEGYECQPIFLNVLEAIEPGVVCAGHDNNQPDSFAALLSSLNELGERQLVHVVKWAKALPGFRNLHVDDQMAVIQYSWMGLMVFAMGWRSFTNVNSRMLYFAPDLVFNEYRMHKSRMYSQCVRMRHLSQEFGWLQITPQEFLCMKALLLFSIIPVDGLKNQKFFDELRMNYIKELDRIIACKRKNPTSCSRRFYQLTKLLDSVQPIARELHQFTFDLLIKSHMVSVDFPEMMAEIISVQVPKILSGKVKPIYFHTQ
Summary of the method: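 Agonist activity was scored by beta-lactamase reporter fluorescence in stably transfected HEK293 cells exposed to compounds for 16 h at 37C and 5% CO2. Substrate loading took 2 h at room temperature.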

[18] = molecular target: Androgen receptor (Homo sapiens) (UniProt P10275); assay: qHTS assay to identify small molecule agonists of the androgen receptor (AR) signaling pathway using the MDA cell line (AID 743040; further: nearly all actives have a fitted effect of over 20% in size)
Summary of the method: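 Luciferase read-out, ONE-Glo, 30 min RT. Cells: MDA-kb2 AR-luc, MMTV promoter with AR and GR response elements. Compound exposure 16 h, 37C, 0% CO2, after 5 h pre-incubation. qHTS agonist mode.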

[19] = molecular target: Androgen receptor (Homo sapiens) (UniProt P10275); assay: qHTS assay to identify small molecule antagonists of the androgen receptor (AR) signaling pathway using the MDA cell line (AID 743042; further: nearly all actives have a fitted effect of over 55% in size)
Summary of the method: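 MDA-kb2 breast carcinoma cells carrying MMTV-luciferase (AR/GR responsive) were co-treated with compounds and the agonist R1881 for 16 h at 37C. Inhibition read as ONE-Glo luminescence; CellTiter-Fluor fluorescence measured in parallel for cytotoxicity.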

[20] = molecular target: Androgen receptor (Homo sapiens) (UniProt P10275); assay: qHTS assay to identify small molecule antagonists of the androgen receptor (AR) signaling pathway (AID 743035; active means well fitted inhibition curve with a large enough effect in the signal ratio in the repeat runs, not every such curve was filed as active; inconclusive means weak or mixed curves, or effect the other way; inactive means no such curve, though single readings can be large or run the other way; the % refers to the signal ratio)
Summary of the method: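 Reporter HEK293 cells were exposed to compounds and R1881 overnight (16 h, 37C); beta-lactamase activity was then quantified by FRET fluorescence.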

| Compound | Potency [1] | Potency [2] | Potency [3] | Potency [4] | Potency [5] | Potency [6] | Potency [7] | Potency [8] | Potency [9] | Potency [10] | Potency [11] | Potency [12] | Potency [13] | Potency [14] | Potency [15] | Potency [16] | outcome [17] | Potency [18] | Potency [19] | Potency [20] |
| --- | --- | --- | --- | --- | --- | --- | --- | --- | --- | --- | --- | --- | --- | --- | --- | --- | --- | --- | --- | --- |
| COCC(C)N(C(=O)CCl)c1c(C)csc1C (stereo unspecified) | inactive | inactive and 17.2 µM (active) | inactive and 15.4 µM (active) | inactive and 17.2 µM (active) | inactive | inactive | inactive | inactive | inactive and 30.9 µM [inconclusive] (active) | inactive | inactive | inactive | inactive | inactive and 34.4 µM (active) | – | – | – | – | – | – |
| O=[N+]([O-])c1ccc(F)c([N+](=O)[O-])c1 | inactive | inactive | inactive | inactive | inactive | 55 µM (active) | – | inactive | – | inactive | inactive | – | 18.8 µM (active) and 49 µM (active) | inactive | inactive | – | – | – | – | – |
| O=C(O)C(F)(F)C(F)(F)C(F)(F)C(F)(F)C(F)(F)C(F)(F)C(F)(F)C(F)(F)C(F)(F)C(F)(F)F | inactive | inactive | inactive | inactive | inactive | inactive | inactive | inactive | – | – | – | – | inactive | inactive | – | – | – | – | – | – |
| O=C(O)C(F)(F)C(F)(F)C(F)(F)C(F)(F)C(F)(F)C(F)(F)C(F)(F)C(F)(F)C(F)(F)F | inactive | inactive | inactive | inactive | inactive | inactive | inactive | inactive | 15.5 µM [inhibitor] (active) | inactive | inactive | inactive | inactive | inactive | – | inactive | – | – | – | – |
| O=C(CBr)OCc1ccccc1 | inactive | inactive | inactive | inactive | inactive | inactive | – | – | inactive | inactive | – | – | inactive | inactive | inactive | inactive | – | – | – | – |
| CC(Cl)Cl | inactive | inactive | inactive | inactive | inactive | inactive | inactive | inactive | inactive | inactive | inactive | – | inactive | inactive | – | inactive | – | – | – | – |
| CCOP(=O)(OCC)SCCSCC | inactive | inactive | inactive | inactive | inactive | inactive | inactive | inactive | inactive | inactive | inactive | – | inactive | inactive | – | – | – | – | – | – |
| CCn1cc[n+](C)c1 | inactive | inactive | inactive | inactive | inactive | inactive | – | inactive and 49.2 µM (active) | – | inactive | – | – | inactive | – | inactive | – | – | – | – | – |
| CC(C)N(C(=O)COc1nnc(C(F)(F)F)s1)c1ccc(F)cc1 | inactive | 15.4 µM (active) | 13.7 µM (active) | 15.4 µM (active) | – | inactive | – | inactive | inactive | inactive | inactive | inactive | inactive | inactive | – | inactive | – | – | – | – |
| CN1[C@@H]2CC[C@H]1CC(OC(=O)c1cc(Cl)cc(Cl)c1)C2 (stereo partly specified) | inactive | 3.76 µM (active) | 2.98 µM (active) | 5.96 µM (active) | inactive | inactive | – | – | inactive | inactive | inactive | inactive | inactive | inactive | – | – | – | – | – | – |
| O=C(NCc1cccnc1)Nc1ccc([N+](=O)[O-])cc1 | inactive | inactive | inactive | – | inactive | inactive | 68.6 µM (active) | inactive | inactive | inactive | inactive | inactive | inactive | inactive | – | – | – | – | – | – |
| O=C(Nc1ccccc1)Nc1cnns1 | inactive | 54.4 µM (active) | 54.4 µM (active) | 30.6 µM (active) | – | – | 61.1 µM (active) | inactive | – | inactive | inactive | – | inactive | – | inactive | – | – | – | – | – |
| Clc1cccc(SC2CCNCC2)n1 | inactive | inactive | inactive | – | inactive | – | – | inactive | – | inactive | inactive | inactive | inactive | inactive | inactive | inactive | – | – | – | – |
| Clc1ccc(C2(Cn3cncn3)CC(Br)CO2)c(Cl)c1 (stereo unspecified) | inactive | 8.58 µM (active) | 8.58 µM (active) | 12.1 µM (active) | – | inactive | – | inactive | – | inactive | inactive | – | inactive | 17.1 µM (active) | inactive | – | – | – | – | – |
| CCC(Br)(CC)C(=O)NC(N)=O | inactive | inactive | 54.5 µM (active) | inactive | inactive | inactive | – | inactive | – | inactive | – | – | inactive | inactive | – | – | – | – | – | – |
| Clc1ccc(C(OCCN2CCCCC2)c2ccccc2)cc1 (stereo unspecified) | inactive | 3.59 µM (active) | 11.4 µM (active) | 10.1 µM (active) | – | – | 11.4 µM (active) | inactive | inactive | inactive | inactive | inactive | inactive | inactive | 9.02 µM (active) | inactive | – | – | – | – |
| O=S1OC[C@@H]2[C@H](CO1)[C@]1(Cl)C(Cl)=C(Cl)[C@@]2(Cl)C1(Cl)Cl (stereo partly specified) | inactive | 24.3 µM (active) | 27.3 µM (active) | 30.6 µM (active) | – | inactive | – | inactive | – | inactive | inactive | – | inactive | 61.1 µM (active) | – | – | inactive | inactive | – | – |
| CCC(C)(NC(=O)c1cc(Cl)c(C)c(Cl)c1)C(=O)CCl (stereo unspecified) | 43.9 µM (active) | 6.9 µM (active) | 12.3 µM (active) | 9.75 µM (active) | 24.7 µM (active) | – | 8.69 µM (active) | – | 62 µM [inconclusive] (active) | – | – | – | inactive | 61.5 µM (active) | – | – | – | – | – | – |
| COP(=S)(Oc1cc(Cl)c(Br)cc1Cl)c1ccccc1 (stereo unspecified) | inactive | inactive | inactive | – | inactive | inactive | 61.1 µM (active) | inactive | inactive | inactive | inactive | inactive | inactive | – | – | – | – | inactive | inactive | – |
| CCCC(=O)Cl | inactive | inactive | – | inactive | inactive | inactive | inactive | inactive | inactive | inactive | inactive | inactive | inactive | inactive | inactive | – | – | – | – | – |
| CNP(=O)(OC)Oc1ccc(C(C)(C)C)cc1Cl (stereo unspecified) | inactive | 13.7 µM (active) | 19.3 µM (active) | 21.7 µM (active) | – | inactive | inactive | inactive | – | inactive | inactive | inactive | inactive | inactive | inactive | inactive | – | – | – | – |
| c1ccc(C2CC2)c(OCC2=NCCN2)c1 | inactive | inactive | – | inactive | inactive | inactive | inactive | inactive | inactive | inactive | inactive | inactive | – | inactive | inactive | – | inactive | inactive | inactive | inactive |
| C=CCCl | inactive | inactive | – | inactive | inactive | inactive | inactive | inactive | inactive | inactive | 57.6 µM [activator] (active) | 32.1 µM (active) | inactive | inactive | inactive | inactive | – | – | – | – |
| Nc1nc(=S)[nH][nH]1 | inactive | inactive | 48.6 µM (active) | – | inactive | inactive | inactive | inactive | inactive | inactive | inactive | inactive | inactive | inactive | inactive | inactive | – | – | – | – |
| Oc1ccc(Cl)c(Cl)c1Cl | inactive | inactive | inactive | inactive | – | inactive | inactive | inactive | – | inactive | – | – | inactive | inactive | inactive | – | – | – | – | – |
